Experiments:
[1] = biological target: T1, Inhibitor of nuclear factor kappa-B kinase subunit epsilon (Homo sapiens) (UniProt Q14164); settings: at 1 µM;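 also: reported values are averaged percent inhibition figures against human IKKε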
T1 sequence (whole entry): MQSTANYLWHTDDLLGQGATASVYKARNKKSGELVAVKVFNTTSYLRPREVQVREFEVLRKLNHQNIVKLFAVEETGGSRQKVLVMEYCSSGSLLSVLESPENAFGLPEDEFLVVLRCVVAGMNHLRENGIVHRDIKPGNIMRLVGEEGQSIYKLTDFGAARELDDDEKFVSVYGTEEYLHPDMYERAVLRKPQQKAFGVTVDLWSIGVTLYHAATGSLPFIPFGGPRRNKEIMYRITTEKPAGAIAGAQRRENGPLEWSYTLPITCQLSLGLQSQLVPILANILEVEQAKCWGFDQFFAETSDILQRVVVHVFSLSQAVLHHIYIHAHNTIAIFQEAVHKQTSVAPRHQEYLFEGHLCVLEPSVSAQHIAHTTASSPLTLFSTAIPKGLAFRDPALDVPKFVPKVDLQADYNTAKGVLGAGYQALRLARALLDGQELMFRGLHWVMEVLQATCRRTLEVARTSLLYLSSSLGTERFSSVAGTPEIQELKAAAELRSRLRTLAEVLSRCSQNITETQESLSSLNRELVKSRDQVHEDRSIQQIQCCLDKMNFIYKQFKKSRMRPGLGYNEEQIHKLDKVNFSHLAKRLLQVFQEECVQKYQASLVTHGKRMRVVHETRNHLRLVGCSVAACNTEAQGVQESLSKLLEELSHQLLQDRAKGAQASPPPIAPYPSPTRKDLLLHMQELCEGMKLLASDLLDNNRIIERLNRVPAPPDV

[2] = biological target: T2, Serine/threonine-protein kinase Nek1 (Homo sapiens) (UniProt Q96PY6); settings: at 0.1 µM
T2 sequence (whole entry): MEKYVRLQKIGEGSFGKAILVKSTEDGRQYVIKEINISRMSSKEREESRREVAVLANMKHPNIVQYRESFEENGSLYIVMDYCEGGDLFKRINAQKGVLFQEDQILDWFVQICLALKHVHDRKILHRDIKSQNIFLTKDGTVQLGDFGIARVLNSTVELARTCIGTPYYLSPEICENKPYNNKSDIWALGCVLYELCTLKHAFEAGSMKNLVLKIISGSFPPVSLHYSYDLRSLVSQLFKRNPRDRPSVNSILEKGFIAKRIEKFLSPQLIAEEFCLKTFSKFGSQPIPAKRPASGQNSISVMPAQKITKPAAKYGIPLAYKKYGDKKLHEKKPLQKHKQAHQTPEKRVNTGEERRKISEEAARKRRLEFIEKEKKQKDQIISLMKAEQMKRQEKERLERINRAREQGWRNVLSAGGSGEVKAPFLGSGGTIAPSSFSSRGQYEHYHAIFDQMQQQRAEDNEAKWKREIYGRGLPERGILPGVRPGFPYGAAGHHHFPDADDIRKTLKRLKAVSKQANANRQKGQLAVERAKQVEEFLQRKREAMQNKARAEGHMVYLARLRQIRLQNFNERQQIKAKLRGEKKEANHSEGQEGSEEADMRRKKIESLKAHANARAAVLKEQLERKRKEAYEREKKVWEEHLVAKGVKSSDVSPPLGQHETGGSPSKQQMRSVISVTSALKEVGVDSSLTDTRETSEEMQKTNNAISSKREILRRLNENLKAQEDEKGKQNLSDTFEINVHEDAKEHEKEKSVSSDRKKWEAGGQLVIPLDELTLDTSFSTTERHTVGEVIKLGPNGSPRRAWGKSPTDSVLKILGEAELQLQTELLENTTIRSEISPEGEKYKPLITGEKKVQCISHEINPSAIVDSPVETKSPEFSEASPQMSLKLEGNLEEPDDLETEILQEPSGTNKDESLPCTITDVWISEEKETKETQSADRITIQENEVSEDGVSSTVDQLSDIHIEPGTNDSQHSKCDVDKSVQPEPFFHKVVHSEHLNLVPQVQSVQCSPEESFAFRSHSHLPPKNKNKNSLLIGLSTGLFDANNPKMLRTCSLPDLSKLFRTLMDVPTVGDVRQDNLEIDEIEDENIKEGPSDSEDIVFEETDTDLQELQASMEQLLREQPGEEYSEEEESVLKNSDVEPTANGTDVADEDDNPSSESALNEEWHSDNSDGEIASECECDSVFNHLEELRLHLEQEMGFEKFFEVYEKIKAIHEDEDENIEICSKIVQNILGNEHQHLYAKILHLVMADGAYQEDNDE

[3] = biological target: T2, Serine/threonine-protein kinase Nek1 (Homo sapiens); settings: at 1 µM
[4] = biological target: T3, Serine/threonine-protein kinase Nek2 (Homo sapiens) (UniProt P51955); settings: at 0.1 µM
T3 sequence (whole entry): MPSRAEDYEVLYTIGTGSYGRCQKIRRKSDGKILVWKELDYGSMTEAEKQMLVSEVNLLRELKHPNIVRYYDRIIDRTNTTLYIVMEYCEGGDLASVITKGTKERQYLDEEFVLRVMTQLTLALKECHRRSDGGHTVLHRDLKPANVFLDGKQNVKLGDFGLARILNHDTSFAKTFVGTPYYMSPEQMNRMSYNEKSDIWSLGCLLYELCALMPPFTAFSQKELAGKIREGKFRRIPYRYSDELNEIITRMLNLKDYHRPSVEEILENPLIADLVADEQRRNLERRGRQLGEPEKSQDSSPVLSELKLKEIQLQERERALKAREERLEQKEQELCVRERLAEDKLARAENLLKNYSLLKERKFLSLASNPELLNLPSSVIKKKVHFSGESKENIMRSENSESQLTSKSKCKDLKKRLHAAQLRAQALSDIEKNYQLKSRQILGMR

[5] = biological target: T3, Serine/threonine-protein kinase Nek2 (Homo sapiens); settings: at 1 µM
[6] = biological target: Serine/threonine-protein kinase Nek6 (Homo sapiens) (UniProt Q9HC98); settings: at 0.1 µM
[7] = biological target: Serine/threonine-protein kinase Nek6 (Homo sapiens) (UniProt Q9HC98); settings: at 1 µM
[8] = biological target: Serine/threonine-protein kinase Nek7 (Homo sapiens) (UniProt Q8TDX7); settings: at 0.1 µM
[9] = biological target: Serine/threonine-protein kinase Nek7 (Homo sapiens) (UniProt Q8TDX7); settings: at 1 µM
[10] = biological target: T4, Serine/threonine-protein kinase Nek9 (Homo sapiens) (UniProt Q8TD19); settings: at 0.1 µM
T4 sequence (whole entry): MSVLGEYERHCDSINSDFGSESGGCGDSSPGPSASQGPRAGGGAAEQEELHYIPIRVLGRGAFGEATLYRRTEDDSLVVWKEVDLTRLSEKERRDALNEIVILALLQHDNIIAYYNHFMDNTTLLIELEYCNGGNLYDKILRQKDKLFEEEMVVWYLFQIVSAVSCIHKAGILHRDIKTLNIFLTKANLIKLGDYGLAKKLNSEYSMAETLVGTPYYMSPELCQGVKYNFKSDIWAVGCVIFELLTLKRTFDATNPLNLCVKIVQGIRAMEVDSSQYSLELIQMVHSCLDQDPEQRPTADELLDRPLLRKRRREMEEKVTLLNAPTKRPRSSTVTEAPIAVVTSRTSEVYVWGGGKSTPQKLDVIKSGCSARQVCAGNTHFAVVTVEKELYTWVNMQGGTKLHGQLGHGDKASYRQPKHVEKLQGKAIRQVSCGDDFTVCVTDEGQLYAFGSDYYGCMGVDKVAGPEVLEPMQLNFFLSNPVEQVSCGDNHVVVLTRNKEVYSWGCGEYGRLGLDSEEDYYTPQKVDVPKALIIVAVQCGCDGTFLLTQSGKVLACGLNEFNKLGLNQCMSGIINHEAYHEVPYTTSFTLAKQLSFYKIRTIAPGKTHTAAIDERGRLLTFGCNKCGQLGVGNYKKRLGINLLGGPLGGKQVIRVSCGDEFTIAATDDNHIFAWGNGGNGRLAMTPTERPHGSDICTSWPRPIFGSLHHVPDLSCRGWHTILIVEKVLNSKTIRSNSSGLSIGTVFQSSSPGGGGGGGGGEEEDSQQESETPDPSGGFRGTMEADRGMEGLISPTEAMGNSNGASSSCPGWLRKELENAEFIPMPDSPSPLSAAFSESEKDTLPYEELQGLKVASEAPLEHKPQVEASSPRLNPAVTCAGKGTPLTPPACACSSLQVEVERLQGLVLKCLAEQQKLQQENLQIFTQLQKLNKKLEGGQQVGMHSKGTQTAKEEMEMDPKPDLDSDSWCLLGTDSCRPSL

[11] = biological target: T4, Serine/threonine-protein kinase Nek9 (Homo sapiens); settings: at 1 µM
[12] = biological target: Serine/threonine-protein kinase PLK1 (Homo sapiens) (UniProt P53350); settings: at 0.1 µM
[13] = biological target: Serine/threonine-protein kinase PLK1 (Homo sapiens) (UniProt P53350); settings: at 1 µM
[14] = biological target: T5, Dual specificity protein kinase TTK (Homo sapiens) (UniProt P33981); settings: at 0.1 µM
T5 sequence (whole entry): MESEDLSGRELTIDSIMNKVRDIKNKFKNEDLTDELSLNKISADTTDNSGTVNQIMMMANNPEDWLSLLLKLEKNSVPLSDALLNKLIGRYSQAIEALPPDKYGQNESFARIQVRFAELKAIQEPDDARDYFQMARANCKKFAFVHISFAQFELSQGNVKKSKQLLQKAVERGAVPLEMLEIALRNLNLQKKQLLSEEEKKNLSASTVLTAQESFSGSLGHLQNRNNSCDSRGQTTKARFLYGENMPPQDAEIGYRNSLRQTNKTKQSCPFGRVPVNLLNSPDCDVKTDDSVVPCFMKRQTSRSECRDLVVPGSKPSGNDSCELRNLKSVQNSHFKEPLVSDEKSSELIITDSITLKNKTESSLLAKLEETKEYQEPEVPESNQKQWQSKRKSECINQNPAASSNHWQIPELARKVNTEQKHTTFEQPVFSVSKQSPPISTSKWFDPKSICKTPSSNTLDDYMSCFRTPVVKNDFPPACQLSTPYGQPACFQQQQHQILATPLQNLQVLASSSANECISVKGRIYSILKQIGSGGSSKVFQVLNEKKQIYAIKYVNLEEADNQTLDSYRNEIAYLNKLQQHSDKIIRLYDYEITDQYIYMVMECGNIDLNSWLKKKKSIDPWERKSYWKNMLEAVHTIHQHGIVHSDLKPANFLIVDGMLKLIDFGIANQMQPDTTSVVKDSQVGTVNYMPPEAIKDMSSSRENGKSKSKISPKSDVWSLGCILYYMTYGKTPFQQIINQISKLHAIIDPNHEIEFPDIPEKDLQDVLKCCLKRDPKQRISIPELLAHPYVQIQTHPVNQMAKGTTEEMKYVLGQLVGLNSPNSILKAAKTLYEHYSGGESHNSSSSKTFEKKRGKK

[15] = tested on: T6, Receptor-type tyrosine-protein kinase FLT3 (Homo sapiens), P36888 [D835Y]; settings: at 1 µM
T6 sequence (whole entry): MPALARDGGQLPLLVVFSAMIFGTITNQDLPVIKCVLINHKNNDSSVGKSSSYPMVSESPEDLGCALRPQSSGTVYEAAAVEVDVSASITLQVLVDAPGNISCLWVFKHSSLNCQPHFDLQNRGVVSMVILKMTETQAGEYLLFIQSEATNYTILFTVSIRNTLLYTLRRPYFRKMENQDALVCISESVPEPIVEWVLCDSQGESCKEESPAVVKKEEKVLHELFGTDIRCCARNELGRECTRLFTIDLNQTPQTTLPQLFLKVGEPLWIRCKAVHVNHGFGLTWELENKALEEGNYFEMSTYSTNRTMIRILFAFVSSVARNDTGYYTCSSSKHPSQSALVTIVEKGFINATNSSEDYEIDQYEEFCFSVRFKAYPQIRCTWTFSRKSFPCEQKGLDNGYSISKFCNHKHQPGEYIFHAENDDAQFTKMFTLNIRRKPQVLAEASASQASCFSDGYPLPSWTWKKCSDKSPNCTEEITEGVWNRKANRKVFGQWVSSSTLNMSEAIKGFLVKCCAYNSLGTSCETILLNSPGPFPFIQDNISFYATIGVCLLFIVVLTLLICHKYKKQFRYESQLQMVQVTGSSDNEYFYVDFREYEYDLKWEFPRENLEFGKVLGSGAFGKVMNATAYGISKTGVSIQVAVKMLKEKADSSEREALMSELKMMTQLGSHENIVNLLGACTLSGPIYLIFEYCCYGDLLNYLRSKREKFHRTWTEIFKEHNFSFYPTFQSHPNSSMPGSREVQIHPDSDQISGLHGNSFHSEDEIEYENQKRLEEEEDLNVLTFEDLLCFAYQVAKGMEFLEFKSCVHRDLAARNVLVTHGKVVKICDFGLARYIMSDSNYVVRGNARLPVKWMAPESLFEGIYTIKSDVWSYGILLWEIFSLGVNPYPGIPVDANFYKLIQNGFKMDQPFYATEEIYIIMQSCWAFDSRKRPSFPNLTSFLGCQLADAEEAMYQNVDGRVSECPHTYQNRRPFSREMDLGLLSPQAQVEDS

[16] = biological target: Vascular endothelial growth factor receptor 3 (Homo sapiens) (UniProt P35916); settings: at 0.1 µM
[17] = biological target: Vascular endothelial growth factor receptor 3 (Homo sapiens) (UniProt P35916); settings: at 1 µM
[18] = biological target: Macrophage colony-stimulating factor 1 receptor (Homo sapiens) (UniProt P07333); settings: at 0.1 µM
[19] = biological target: Macrophage colony-stimulating factor 1 receptor (Homo sapiens) (UniProt P07333); settings: at 1 µM
[20] = biological target: Tyrosine-protein kinase Fyn (Homo sapiens) (UniProt P06241); settings: at 0.1 µM
Sequence of Tyrosine-protein kinase Fyn (Homo sapiens) (P06241 2-537 limits assumed): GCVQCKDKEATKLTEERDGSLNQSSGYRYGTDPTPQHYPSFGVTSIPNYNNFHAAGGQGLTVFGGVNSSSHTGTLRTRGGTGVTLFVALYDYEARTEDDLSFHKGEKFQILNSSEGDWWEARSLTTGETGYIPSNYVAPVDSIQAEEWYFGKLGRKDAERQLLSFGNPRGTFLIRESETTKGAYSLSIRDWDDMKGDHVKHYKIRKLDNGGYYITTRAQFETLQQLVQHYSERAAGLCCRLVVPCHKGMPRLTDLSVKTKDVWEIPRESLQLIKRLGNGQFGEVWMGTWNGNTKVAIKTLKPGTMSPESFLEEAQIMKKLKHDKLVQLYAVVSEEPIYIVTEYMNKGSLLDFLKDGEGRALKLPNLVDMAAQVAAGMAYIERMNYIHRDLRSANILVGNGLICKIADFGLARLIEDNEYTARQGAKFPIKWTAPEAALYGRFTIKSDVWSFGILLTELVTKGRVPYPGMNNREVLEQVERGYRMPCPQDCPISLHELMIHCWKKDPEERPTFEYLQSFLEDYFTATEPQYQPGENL

Sequence of Serine/threonine-protein kinase Nek7 (Homo sapiens) (Q8TDX7 whole entry, looked up): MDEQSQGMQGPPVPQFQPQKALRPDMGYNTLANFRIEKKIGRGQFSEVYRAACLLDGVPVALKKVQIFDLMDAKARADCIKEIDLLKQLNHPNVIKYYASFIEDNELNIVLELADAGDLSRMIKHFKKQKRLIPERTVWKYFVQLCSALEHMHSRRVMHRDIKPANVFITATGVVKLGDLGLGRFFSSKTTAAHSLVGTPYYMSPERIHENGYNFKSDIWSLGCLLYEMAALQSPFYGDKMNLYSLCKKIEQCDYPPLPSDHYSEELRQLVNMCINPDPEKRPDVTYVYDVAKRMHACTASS
Sequence of Macrophage colony-stimulating factor 1 receptor (Homo sapiens) (P07333 whole entry): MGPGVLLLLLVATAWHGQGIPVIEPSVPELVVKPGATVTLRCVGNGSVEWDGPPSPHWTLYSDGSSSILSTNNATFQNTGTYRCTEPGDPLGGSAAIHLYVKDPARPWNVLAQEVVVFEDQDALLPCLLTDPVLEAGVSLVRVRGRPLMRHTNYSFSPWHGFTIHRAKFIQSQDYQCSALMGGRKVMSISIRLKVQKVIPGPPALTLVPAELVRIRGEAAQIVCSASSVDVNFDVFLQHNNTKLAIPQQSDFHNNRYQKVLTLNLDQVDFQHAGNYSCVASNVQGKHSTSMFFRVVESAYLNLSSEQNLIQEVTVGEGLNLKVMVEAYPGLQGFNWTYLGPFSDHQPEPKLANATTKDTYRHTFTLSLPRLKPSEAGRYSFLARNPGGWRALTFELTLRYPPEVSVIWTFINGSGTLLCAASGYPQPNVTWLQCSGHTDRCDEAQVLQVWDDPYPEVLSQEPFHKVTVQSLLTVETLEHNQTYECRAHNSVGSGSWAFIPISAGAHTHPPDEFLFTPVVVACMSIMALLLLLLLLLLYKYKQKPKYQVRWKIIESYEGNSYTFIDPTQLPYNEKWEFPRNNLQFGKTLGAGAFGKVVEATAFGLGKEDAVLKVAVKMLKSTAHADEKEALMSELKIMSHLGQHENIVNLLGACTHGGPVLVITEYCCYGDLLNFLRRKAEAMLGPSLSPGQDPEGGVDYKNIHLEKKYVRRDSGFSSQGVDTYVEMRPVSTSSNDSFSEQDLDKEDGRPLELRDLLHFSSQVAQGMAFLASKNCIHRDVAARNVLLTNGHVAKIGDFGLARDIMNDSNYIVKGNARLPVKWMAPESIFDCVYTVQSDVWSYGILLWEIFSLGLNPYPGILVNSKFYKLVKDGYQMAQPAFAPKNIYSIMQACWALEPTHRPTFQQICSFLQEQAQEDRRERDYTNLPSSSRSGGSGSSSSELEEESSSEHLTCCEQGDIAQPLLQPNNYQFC
Sequence of Serine/threonine-protein kinase Nek6 (Homo sapiens) (Q9HC98 whole entry): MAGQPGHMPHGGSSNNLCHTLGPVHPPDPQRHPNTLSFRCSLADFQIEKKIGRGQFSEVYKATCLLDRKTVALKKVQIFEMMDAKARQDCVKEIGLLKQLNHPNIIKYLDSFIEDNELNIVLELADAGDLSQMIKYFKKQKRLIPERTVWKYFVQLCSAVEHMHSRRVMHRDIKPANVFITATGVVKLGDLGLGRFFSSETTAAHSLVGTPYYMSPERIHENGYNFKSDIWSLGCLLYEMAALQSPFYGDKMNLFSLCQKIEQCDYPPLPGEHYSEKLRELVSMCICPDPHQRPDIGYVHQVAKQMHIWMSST
Sequence of Vascular endothelial growth factor receptor 3 (Homo sapiens) (P35916 whole entry): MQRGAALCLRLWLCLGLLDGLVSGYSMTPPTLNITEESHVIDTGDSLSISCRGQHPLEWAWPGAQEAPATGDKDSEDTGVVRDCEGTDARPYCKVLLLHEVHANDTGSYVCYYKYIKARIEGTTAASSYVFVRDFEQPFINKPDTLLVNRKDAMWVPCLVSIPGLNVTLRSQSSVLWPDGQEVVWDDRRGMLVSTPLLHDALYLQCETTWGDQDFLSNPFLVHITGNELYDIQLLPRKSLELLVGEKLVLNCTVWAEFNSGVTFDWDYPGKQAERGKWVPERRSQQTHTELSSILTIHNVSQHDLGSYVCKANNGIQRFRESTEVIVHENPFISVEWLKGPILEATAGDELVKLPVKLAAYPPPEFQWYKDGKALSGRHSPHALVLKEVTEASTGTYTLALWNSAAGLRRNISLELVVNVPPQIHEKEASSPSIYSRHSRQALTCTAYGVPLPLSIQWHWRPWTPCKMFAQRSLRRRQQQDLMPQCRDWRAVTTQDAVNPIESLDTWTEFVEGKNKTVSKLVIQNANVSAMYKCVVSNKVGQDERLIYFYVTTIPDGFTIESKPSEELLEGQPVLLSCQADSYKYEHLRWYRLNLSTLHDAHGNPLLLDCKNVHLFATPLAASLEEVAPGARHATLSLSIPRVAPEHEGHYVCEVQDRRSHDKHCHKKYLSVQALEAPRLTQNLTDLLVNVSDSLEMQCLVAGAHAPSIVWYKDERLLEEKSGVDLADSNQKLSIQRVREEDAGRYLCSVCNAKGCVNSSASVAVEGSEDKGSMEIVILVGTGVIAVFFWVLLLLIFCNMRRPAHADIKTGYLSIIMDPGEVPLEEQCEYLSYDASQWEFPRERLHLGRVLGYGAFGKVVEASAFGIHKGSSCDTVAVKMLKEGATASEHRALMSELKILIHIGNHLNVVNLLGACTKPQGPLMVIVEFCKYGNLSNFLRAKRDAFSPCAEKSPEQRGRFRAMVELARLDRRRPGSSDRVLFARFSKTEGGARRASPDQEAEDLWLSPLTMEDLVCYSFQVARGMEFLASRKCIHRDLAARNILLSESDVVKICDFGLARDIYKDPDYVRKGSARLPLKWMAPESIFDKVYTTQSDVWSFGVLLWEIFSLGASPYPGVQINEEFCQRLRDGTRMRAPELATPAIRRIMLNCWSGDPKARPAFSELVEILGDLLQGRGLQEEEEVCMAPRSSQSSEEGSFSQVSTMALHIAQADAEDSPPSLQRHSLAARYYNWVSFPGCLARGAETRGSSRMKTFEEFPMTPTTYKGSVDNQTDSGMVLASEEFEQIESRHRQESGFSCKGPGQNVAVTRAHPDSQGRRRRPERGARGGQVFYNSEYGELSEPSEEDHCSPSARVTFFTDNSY
Sequence of Serine/threonine-protein kinase PLK1 (Homo sapiens) (P53350 whole entry): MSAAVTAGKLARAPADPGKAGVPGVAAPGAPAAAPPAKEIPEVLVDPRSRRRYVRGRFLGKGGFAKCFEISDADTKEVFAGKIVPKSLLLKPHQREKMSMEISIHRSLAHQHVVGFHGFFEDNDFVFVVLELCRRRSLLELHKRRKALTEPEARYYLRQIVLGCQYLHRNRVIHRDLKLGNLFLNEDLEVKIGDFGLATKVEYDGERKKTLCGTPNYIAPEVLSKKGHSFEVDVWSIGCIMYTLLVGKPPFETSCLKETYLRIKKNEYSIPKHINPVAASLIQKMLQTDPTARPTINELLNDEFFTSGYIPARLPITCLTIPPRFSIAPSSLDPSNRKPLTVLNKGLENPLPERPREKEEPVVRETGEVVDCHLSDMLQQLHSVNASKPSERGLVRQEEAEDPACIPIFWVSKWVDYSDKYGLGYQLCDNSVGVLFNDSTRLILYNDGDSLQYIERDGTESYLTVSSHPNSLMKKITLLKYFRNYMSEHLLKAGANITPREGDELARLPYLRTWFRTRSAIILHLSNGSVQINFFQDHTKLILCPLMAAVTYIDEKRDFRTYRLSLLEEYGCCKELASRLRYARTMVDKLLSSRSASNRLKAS

`NS(=O)(=O)c1ccc(N/C=C2\C(=O)Nc3ccc4ncsc4c32)cc1` gave an inhibition [1] of 41.9%, an inhibition [2] of 2.04% and an inhibition [3] of 3.28%. The inhibition [4] was 6.71%, the inhibition [5] was 8.52% and the inhibition [6] was 1.42%. The inhibition [7] was 4.37%, the inhibition [8] was 1.21% and the inhibition [9] was 7.53%. For the same compound, the inhibition [10] was 5.84%, the inhibition [11] was 22.4% and the inhibition [12] was 4.2%. For the same compound, the inhibition [13] was 4.96%, the inhibition [14] was 40.1% and the inhibition [15] was 81.1%. The inhibition [16] was 38.2%, the inhibition [17] was 93.1% and the inhibition [18] was 29.5%. The inhibition [19] was 58.6% and the inhibition [20] was 2.85%.
